ELG1 repair inh: qHTS screen for small molecules that inhibit ELG1-dependent DNA repair in human embryonic kidney (HEK293T) cells expressing luciferase-tagged ELG1; HEK293T ELG1-luciferase reporter, luminescence, 16 h; DNA damage induced by 5-fluorouridine; Potency, µM (highest dose often 46.1 µM), without a hit: at the highest dose activity change, negative = inhibition, most hits filed as inhibitors; 330,000 tested, 2.3% active; AID 504467, 2011; further: on the % scale 0 is the no-effect control and ±100 the full control effect; nearly all actives have a fitted effect of over 55% in size
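HEK293T cells expressing luciferase-tagged ELG1 (2,000/well) received 5-Fluorouridine plus compound or DMSO for 16 hr at 37 °C. Luciferase was read by ONE-Glo luminescence after 30 min at room temperature.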
Rab9 prom act: qHTS Assay for Rab9 Promoter Activators | 320,000 tested, 2.8% active | Potency, µM (highest dose often 9.22 µM), for inactives: at the highest dose activation, negative = inhibition, actives largely listed as activators | Huh7 Rab9 promoter-luciferase reporter, luminescence, 24 h; further: % of control where 0% means no effect; nearly all actives have a fitted effect of over 60% in size
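Cells were plated at 1500 per well in reduced-serum medium with 10% FBS and left 2 h. Compound in DMSO was then added for 24 h at 37 °C. Reporter signal was read by luminescence after 10 min with luciferase detection reagent.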
ELG1 genotox: qHTS screen for small molecules that induce genotoxicity in human embryonic kidney (HEK293T) cells expressing luciferase-tagged ELG1 | HEK293T ELG1-luciferase reporter, luminescence, 16 h | Potency, µM (series often up to 46 µM), without a hit: top-dose activity change, positive = activation, usual class: activators | 330,000 tested, 1.3% active | AID 504466, 2011; further: % of control where 0% means no effect; nearly all actives have a fitted effect of over 60% in size
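DMSO vehicle served as control against compound-treated ELG1-luciferase HEK293T cells; exposure lasted 16 hr at 37 °C and 5% CO2, followed by ONE-Glo luminescence detection after 30 min.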
SMN2 splice enh: qHTS Assay for Enhancers of SMN2 Splice Variant Expression | HEK293 SMN2-luciferase splicing reporter, luminescence, 30-36 h | Potency, µM (highest dose often 46.1 µM), for the others: top-dose activity change, positive = activation, most hits filed as activators | 210,000 tested, 2.8% active; further: % of control where 0% means no effect; nearly all actives have a fitted effect of over 55% in size
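HEK293 cells carry an SMN2 minigene-luciferase reporter in which exon 7 inclusion puts luciferase in frame. Cells were seeded at 2000 cells/well, attached for 10-12 hours, then exposed to compounds for 30-36 hours at 37C before ONE-Glo luminescence.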
FLuc modulator: qHTS profiling assay for firefly luciferase inhibitor/activator using purifed enzyme and Km concentrations of substrates (counterscreen for miR-21 project) | Luciferin 4-monooxygenase (Photinus pyralis), P08659 | purified FLuc, Km substrates, luminescence inhibition | Potency, µM (doses to about 57.5 µM), without a hit: at the highest dose activity change, negative = inhibition, hits mostly inhibitors | 360,000 tested, 6.9% active | AID 588342, 2011;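 further: plate controls were vehicle for no effect and reference inhibitor for full effect; nearly all actives have a fitted effect of over 55% in size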
Target sequence (P08659 whole entry, looked up): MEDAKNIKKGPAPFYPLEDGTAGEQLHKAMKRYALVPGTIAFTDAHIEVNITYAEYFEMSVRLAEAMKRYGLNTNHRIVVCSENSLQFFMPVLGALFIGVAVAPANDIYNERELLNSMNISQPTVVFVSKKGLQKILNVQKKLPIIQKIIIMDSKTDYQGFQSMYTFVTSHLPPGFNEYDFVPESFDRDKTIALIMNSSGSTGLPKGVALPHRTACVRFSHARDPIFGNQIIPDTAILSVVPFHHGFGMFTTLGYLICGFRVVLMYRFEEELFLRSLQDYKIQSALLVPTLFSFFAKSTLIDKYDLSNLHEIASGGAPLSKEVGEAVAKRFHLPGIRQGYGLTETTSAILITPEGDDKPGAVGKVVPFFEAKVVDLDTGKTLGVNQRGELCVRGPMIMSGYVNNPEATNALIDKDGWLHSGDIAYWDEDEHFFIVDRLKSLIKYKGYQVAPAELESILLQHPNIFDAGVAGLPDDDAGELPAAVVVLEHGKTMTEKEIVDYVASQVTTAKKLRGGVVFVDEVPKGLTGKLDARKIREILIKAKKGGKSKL
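Purified P. pyralis luciferase, 10 nM final, with Km-level 10 uM D-luciferin and 10 uM ATP in 50 mM Tris acetate pH 7.5, 10 mM Mg acetate, 0.01% Tween-20, 0.05% BSA; 6-point qHTS titration about 60 µM downward; luminescence read.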
NPC1 promoter act: qHTS Assay for NPC1 Promoter Activators; Huh7 NPC1 promoter luciferase reporter, 24 h; Potency, µM (top dose mostly 9.22 µM), without a hit: at the top dose activation, most hits filed as activators; 320,000 tested, 2.4% active; further: % of control where 0% means no effect; nearly all actives have a fitted effect of over 60% in size
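Stably transfected Huh7 (NPC1 promoter→luciferase), 1500 cells/well in Opti-MEM + 10% FBS, 2 h settle, then compound 24 h at 37 °C. Luminescence after 10 min with Amplite reagent.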
Numbers without * were called inactive; ? = inconclusive; / = no result given; [ ] = dose if it differs, or a comment. Sampled rows, rich in hits. Any-hit rate of the full collection: about 9.2%. The call rests on the fitted dose curve; in most records, active means well fitted curve in the direction sought with a large enough effect; inconclusive means small, poorly fitted or top-dose-only effect, or another doubt; inactive means no such curve, though single readings can be large; an effect the other way counts as inactive or inconclusive. Potency means the concentration at half of the fitted maximal effect.

SMILES	ELG1 repair inh	Rab9 prom act	ELG1 genotox	SMN2 splice enh	FLuc modulator	NPC1 promoter act
Cc1oc(-c2ccc(Cl)cc2)nc1CN1CCCC(C(=O)NCc2ccccn2)C1 (stereo unspecified)	?	-1.5%	-2.7%	-11.7%	2.4%	-0.1%
O=C(N/N=C/C=C/c1ccccc1)NC1CCCCC1	1.6%	?	2.9%	7.3%	?	3.6%
N/C(=N\OC(=O)Cc1ccc(-c2ccccc2)cc1)c1cccc([N+](=O)[O-])c1	1.5%	0.8%	-4.5%	-9.3%	-6.3%	-6.1%
CCN(CC)C(=O)c1ccc(NS(=O)(=O)c2ccc3[nH]c(=O)[nH]c3c2)cc1	18.3µM*	-2.4%	-12.2%	/	-12.5%	0.4%
CC(C)COc1cccc(-c2cc(C(=O)Nc3ccon3)c3ccccc3n2)c1	?	-0.2%	-18.6%	/	?	-2.2%
O=C1CN(C(=O)COc2ccc([N+](=O)[O-])cc2Cl)c2ccccc2N1	7.6%	-2.9%	2.6%	/	?	-3.1%
COc1ccccc1CNC(=O)C(NS(=O)(=O)c1ccc2c(c1)CCN2C(C)=O)C(C)C (stereo unspecified)	/	/	/	3.1%	-3.3%	/
CCn1c(/C=C/c2c[nH]c3ccccc23)nc2ccccc2c1=O	?	1.41µM*	2.59µM*	/	5.36µM*	1.58µM*
CCCOc1ccc(CNC(=O)CCCn2nc(C)c3sc4ccccc4c3c2=O)cc1	/	/	/	/	7.57µM*	/
COc1cccc(-c2nc(C(=O)NCCCN3CCOCC3)cc3c2[nH]c2ccccc23)c1	?	-4.8%	-0.4%	/	-0.9%	-1.9%
Cc1ccc(NC(=O)c2ocnc2C)cc1Cl	?	3.16µM*	?	14.1µM*	12µM*	?
CC(C)C(=O)Nc1ccc(-c2nnc(-c3ccccc3)o2)cc1	?	0.316µM*	?	/	2.39µM*	0.316µM*
O=C(CSc1nnc(-c2ccco2)n1Cc1ccco1)NCc1ccccc1	-11.4%	-4.6%	-2.2%	10.1%	-1.5%	0.9%
C=CC[C@H](CC(=O)N(CCO)Cc1ccccc1)C(=O)N[C@H](COC(=O)[C@H](CC=C)CC(=O)OC(C)(C)C)Cc1c[nH]c2ccccc12	20.6µM*	/	-13.1%	/	/	/
Cc1ccc(F)cc1NC(=O)/C=C/c1ccc(S(=O)(=O)N2CCOCC2)cc1	23.1µM*	/	-0.2%	/	/	/
COc1ccc(-c2cc(N3C(=O)Nc4ccccc4N3O)n[nH]2)cc1	6.5%	8.8%	-2.8%	?	10.7µM*	-1.1%
COc1cccc(NC(=O)c2oc3ccccc3c2NC(C)=O)c1	?	3.55µM*	?	?	?	?
Cc1ccc(CNc2nc3ccccc3n2C)o1	?	2µM*	?	/	?	?
CC(=O)c1cccc(NC(=O)c2ccc(-n3c(C)nnc3C)cc2)c1	/	/	/	/	-4.7%	/
COC(=O)c1sc2cc([N+](=O)[O-])cc(SCC(C)C)c2c1N	-0.5%	-10.9%	-0.2%	-9.9%	-0.1%	0.1%
Cc1ccc(C(=O)/C=C/c2c[nH]c3ccccc23)cc1	?	3.55µM*	?	?	5.36µM*	3.98µM*
CC(C)(C)NC(=O)CSc1nc2ccc(Nc3nc(N4CCOCC4)nc(N4CCOCC4)n3)cc2s1	3.26µM*	-12.1%	-18.4%	-48.5%	-15.8%	-3.9%
CCOC(=O)C1=C(C)C/C(=N\NC(=O)c2ccccc2O)CC1	?	?	25.9%	/	7.57µM*	?
COc1ccc(-c2n[nH]c(=S)n2/N=C/C=C/c2ccccc2OC)cc1	-16.5%	-3.1%	-0.7%	24.8%	-12.6%	-3.7%
Cc1ccc(N(C)S(=O)(=O)c2cccc(C(=O)Nc3nc4ccccc4[nH]3)c2)cc1	23.1µM*	-3.7%	-5.2%	-57.0%	-17.7%	8.4%
SMILES	ELG1 repair inh	Rab9 prom act	ELG1 genotox	SMN2 splice enh	FLuc modulator	NPC1 promoter act
NC(=O)c1cnn(-c2ccc3ccccc3c2)c1N	?	3.98µM*	?	17.8µM*	?	26.5%
COc1ccc(CC(=O)Nc2ccc(F)c(Cl)c2)cc1S(=O)(=O)N1CCOCC1	?	-5.7%	1.4%	/	0.1%	-0.1%
COc1ccc(/C=N\NC(=O)c2ccc(-c3ccccc3)cc2)c(OC)c1OC	0.1%	-3.7%	6.2%	/	0.9%	-0.9%
CCOC(=O)C1=NS(=O)(=O)NC(C)=C1	?	/	-0.6%	/	/	/
CCC(=O)Nc1ccc(NC(=O)c2oc3ccccc3c2C)cc1	16.6%	-9.4%	9.0%	/	5.36µM*	-5.3%
O=C(O)c1ccc(N=Nc2c(O)[nH]c3cc(Cl)ccc23)cc1	?	0.1µM*	9.2µM*	/	0.849µM*	0.316µM*
CCCOc1cccc(-c2cc(C(=O)NN)c3ccccc3n2)c1	-20.0%	1.6%	-2.0%	-83.3%	21.3µM*	0.6%
CCN(CC)S(=O)(=O)c1ccc(OC)c(NC(=O)CSCc2c(C)noc2C)c1	-23.7%	/	3.3%	/	/	/
CC(C1CCCC(=O)C1)[N+](=O)[O-] (stereo unspecified)	/	/	/	12.5%	/	/
Cn1c(=O)c2c(nc(SCC(=O)Nc3ccc(F)c(F)c3)n2Cc2ccccc2F)n(C)c1=O	/	/	/	4.5%	-4.0%	/
CCc1ccc(Nc2nnc(SC3CCOC3=O)s2)cc1 (stereo unspecified)	?	-5.5%	4.1%	3.0%	21.3µM*	-1.2%
O=C(O)c1cc(=O)c2cccc(O)c2[nH]1	/	/	/	-0.5%	/	/
CCc1sc(C(=O)Nc2cccc(C(C)=O)c2)cc1C	?	?	16.1%	?	10.7µM*	27.3%
Cc1ccc(C)c(N2CCN(C(=O)C34CC5CC(C3)CC(n3nnc(C)n3)(C5)C4)CC2)c1	20.6µM*	-15.6%	-11.1%	/	1.8%	-13.1%
Cc1cc(N2CCCCC2)nc2ccc(NC(=O)CCC(=O)NCCC(C)C)cc12	?	3.16µM*	?	64.7%	7.57µM*	?
Cc1oc(-c2ccc(Cl)cc2)nc1CN1CCCC(C(=O)NCc2cccnc2)C1 (stereo unspecified)	6.51µM*	-16.9%	-9.4%	-83.4%	-2.7%	-23.7%
Cc1ccc2oc(-c3cccc(NC(=O)c4cccc5c(Br)cccc45)c3)nc2c1	/	/	/	-2.6%	-16.7%	/
O=C(NC(=S)Nc1ncc(Br)cc1Br)c1ccccc1	?	11.0%	?	/	21.3µM*	?
CCc1cc2c(cc3c(=O)n(CC(=O)NC(C)c4ccccc4)ncn32)s1 (stereo unspecified)	/	/	/	4.3%	-1.7%	/
O=C(NCCCO)c1cc2c(cn1)[nH]c1ccccc12	?	?	13.5%	/	16.9µM*	28.4%
